Hits are enriched below; roughly 0.41% of the tested compounds scored in any of these assays.
GLA spleen mod – alpha-galactosidase A (human) modulation; Potency, µM (top dose mostly 80 µM), for the others: at the top dose activity change, negative = inhibition, usual class: inhibitors; AID 2107; human spleen homogenate, 4MU-alpha-Gal fluorescence, 40 min; P06280; hit rate 0.008% among 240,000;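 also: potency is read from the fitted curve at half-maximal effect; 0% = enzyme with vehicle and -100% = no enzyme basal signal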
Target sequence (P06280 32-429 limits assumed): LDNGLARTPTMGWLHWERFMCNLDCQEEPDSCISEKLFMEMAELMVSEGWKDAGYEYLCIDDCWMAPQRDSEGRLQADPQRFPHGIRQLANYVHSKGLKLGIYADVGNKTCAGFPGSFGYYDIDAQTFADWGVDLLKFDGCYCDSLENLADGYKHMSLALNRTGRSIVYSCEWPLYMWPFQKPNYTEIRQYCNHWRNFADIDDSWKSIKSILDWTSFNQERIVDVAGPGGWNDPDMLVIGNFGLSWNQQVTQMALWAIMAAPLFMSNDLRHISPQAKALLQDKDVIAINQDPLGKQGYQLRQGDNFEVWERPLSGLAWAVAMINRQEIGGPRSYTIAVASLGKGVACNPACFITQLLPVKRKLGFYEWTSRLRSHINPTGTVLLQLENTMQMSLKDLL
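Fluorogenic readout (Ex 365/Em 440 nm) of 4-methylumbelliferone released from 1 mM 4-MU-alpha-galactoside by spleen homogenate, 40 min at 37C, pH 5.0. Data normalized to no-enzyme and enzyme controls; Hill-equation AC50 from compound titrations.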
GLA inh pH 4.5 – alpha-galactosidase A (human) inhibition, pH 4.5. AID 1467. activity change, negative = inhibition, % at 105 µM. purified enzyme, 4-MU-alpha-Gal fluorescence, pH 4.5. P06280. 230,000 tested, under 10 active;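 also: 0% = full activity with enzyme and -100% = basal without enzyme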
GAA glycogen – inhibitors or activators of human alpha-glucosidase glycogen cleavage; P10253; recombinant GAA, glycogen substrate, Amplex Red glucose oxidase fluorescence; Potency, µM (doses to about 76.4 µM), inactives show at the highest dose activity change, negative = inhibition, hits mostly inhibitors; hit rate 0.38% among 300,000;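 also: potency is read from the fitted curve at half-maximal effect; 0% = full enzyme reaction and -100% = no-enzyme basal signal; the screen sought inhibitors and activators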
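Recombinant enzyme (4 nM final) with compounds titrated up to 77 uM and bovine liver glycogen (30 ug) in citrate pH 5.0, 0.01% Tween-20, 37 C 40 min. Released glucose detected by Amplex Red/glucose oxidase (Ex 573/Em 610); AC50 from Hill fits.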
N370S GC – inhibitors or activators of N370S glucocerebrosidase for Gaucher disease; N370S GC spleen homogenate, 4MU-glucoside fluorescence; Potency, µM (top dose mostly 59.4 µM), without a hit: at the top dose activity change, negative = inhibition, most hits filed as inhibitors; hit rate 0.092% among 330,000; P04062;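 also: potency is read from the fitted curve at half-maximal effect; 0% = full enzyme activity and -100% = no enzyme basal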
GAA spleen mod – lysosomal alpha-glucosidase (human) modulation; P10253; human spleen homogenate, 4-MU-alpha-glucoside fluorescence; hit rate 0.006% among 240,000; Potency, µM (titrated, usually from 79.9 µM), inactives show at the top dose activity change, negative = inhibition, actives largely listed as inhibitors;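 also: potency is read from the fitted curve at half-maximal effect; 0% = enzyme with vehicle and -100% = no enzyme basal signal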
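Compounds were titrated against alpha-glucosidase in spleen homogenate at pH 5.0, with 1 mM 4-methylumbelliferyl substrate for 40 min at 37 C. Reactions were quenched with pH 10 NaOH/glycine and fluorescence measured.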
GAA inhib – blocks human lysosomal alpha-glucosidase | purified human GAA, 4-MU-alpha-glucoside fluorescence | Potency, µM (titrated, usually from 76.9 µM), for the others: at the top dose activity change, negative = inhibition, most hits filed as inhibitors | hit rate 0.005% among 200,000 | AID 1466;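 also: potency is read from the fitted curve at half-maximal effect; plate controls were uninhibited enzyme wells for no effect and no-enzyme background for full effect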
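Human alpha-glucosidase, 4 nM, pre-mixed with test compounds before 400 uM 4-methylumbelliferyl substrate; 20 min room temperature at pH 5.0. Fluorescence read after pH 10 stop; AC50 values from Hill-equation fits.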
Numbers without * were called inactive; ? = inconclusive; · = not tested or not shown; [ ] = dose if it differs, or a comment. Calls follow the shape of the dose curve; as a rule, active = well fitted curve in the direction sought with a large enough effect; inconclusive = small, poorly fitted or top-dose-only effect, or another doubt; inactive = no such curve, though single readings can be large; an effect the other way counts as inactive or inconclusive.

SMILES	GLA spleen mod	GLA inh pH 4.5	GAA glycogen	N370S GC	GAA spleen mod	GAA inhib
Cc1c(NC2=C(Cl)C(=O)N(c3ccccc3Cl)C2=O)c(=O)n(-c2ccccc2)n1C	10.5%	-16.0	-0.1%	-0.4%	4.2%	-4.1%
COc1ccccc1N(O)C1CC(=O)N(c2ccc(F)cc2)C1=O (stereo not drawn)	2.3%	10.2	17.8µM*	-5.2%	-5.1%	2.2%
Cc1ccc(O)c(Nc2c3ccccc3nc3ccccc23)c1	·	·	11.2µM*	?	·	·
CC(C)C1Nc2c(O)cc(Cl)c([N+](=O)[O-])c2C2C=CCC21 (stereo not drawn)	-12.1%	-3.5	14µM*	-17.5%	-2.0%	14.7%
CN(C)NC(=O)c1ccsc1NC(=O)c1ccc(S(=O)(=O)N(C)C)cc1	-1.8%	3.0	5.62µM*	-7.4%	-2.9%	·
Cn1c(-c2cccc([N+](=O)[O-])c2)cnc1NCc1cccc([N+](=O)[O-])c1	0.9%	9.0	22.2µM*	-13.0%	-4.2%	-5.5%
COc1cc(C2CC(=O)Nc3ccc4ccccc4c32)ccc1OC(=O)C(C)C (stereo not drawn)	·	·	-1.0%[76.3 µM]	·	·	·
CCOc1ccc(NC(=O)CC2SC(=O)N(c3ccccc3)C2=O)cc1 (stereo not drawn)	10.3%	1.1	19.8µM*	2.3%	-2.7%	-6.1%
COC(=O)C(c1ccc(OC)c(OC)c1)C1c2ccccc2C=C(C)N1C(=O)OC (stereo not drawn)	-8.3%	-1.1	·	19.6%	-5.7%	·
COc1cccc2sc(NNC(=O)C3COc4ccccc4O3)nc12 (stereo not drawn)	-4.9%	-2.8	-17.1%	22.6%	-6.1%	-1.4%
Cc1ccc(C)c(N2CCN(S(=O)(=O)c3ccc4c(c3)CCC(=O)N4)CC2)c1	1.7%	-3.2	-1.2%	-11.6%	2.8%	-0.1%
Cc1ccc(NNC(=O)c2c(F)cccc2Cl)cc1C	2.0%	-11.1	25.1µM*	10.1%	-1.8%	·
COc1cc(/C=N/Nc2ccc(C(=O)O)cc2)cc(OC)c1OC	-16.4%	-15.9	?	3.1%	2.2%	·
CC[C@H](C)[C@H](NC(=O)[C@H](Cc1ccccc1)NC(=O)[C@H](C)NC(=O)[C@H](CC(=O)O)NC(=O)[C@H](CCCCN)NC(=O)[C@H](CO)NC(=O)[C@@H]1CCCN1C(=O)[C@@H]1CCC(=O)N1)C(=O)NCC(=O)N[C@@H](CC(C)C)C(=O)N[C@@H](CCSC)C(N)=O	-5.5%	·	·	-2.6%	6.5%	·
C[C@@H]1OC(O[C@H]2[C@H](Oc3cc(O)c4c(=O)c(O)c(-c5ccc(O)cc5)oc4c3)O[C@H](CO)[C@@H](O)[C@@H]2O)[C@H](O)[C@H](O)[C@H]1O (stereo partly drawn)	-4.5%	·	·	-4.6%	-5.8%	·
O=C1OCC(CO)(CO)N=C1NNc1ccccc1[N+](=O)[O-]	-4.1%	-1.5	?	-5.9%	-14.9%	·
CCCc1ccc2oc(C(=O)NCCN3CCCC(O)C3)c(C)c2c1 (stereo not drawn)	·	·	·	15.8µM*	·	·
COc1ccc(NC(=O)NNC(=O)C(O)(c2ccccc2)c2ccccc2)cc1	·	·	-7.2%[76.3 µM]	-0.9%	·	·
CC(C)NC(=O)c1ccc(S(=O)(=O)N(C)C)cc1	3.5%	5.7	22.7%	3.0%	4.5%	0.3%
Cc1c(NC2=C(Cl)C(=O)N(c3ccccc3)C2=O)c(=O)n(-c2ccccc2)n1C	-4.7%	-3.9	10µM*	-11.6%	-2.5%	-0.3%
N#CC(C#N)=C1C=C2C=C(N3CCCCC3)CCC2CC1 (stereo not drawn)	-1.8%	-3.7	-6.3%	9.6%	-4.4%	-0.8%
COc1ccc(-c2noc(CC(=O)Nc3ccc(Br)cc3C)n2)cc1	·	·	-1.2%[76.3 µM]	·	·	·
COc1cc(/C=N/N(C)C)cc(Br)c1O	3.6%	-15.3	4.47µM*	0.1%	-4.2%	·
OCC1CCCN(C(=S)Nc2ccc(Nc3ccccc3)cc2)C1 (stereo not drawn)	2.2%	2.5	25.1µM*	-5.8%	-7.7%	-11.7%
COc1ccc2[nH]c(C(=O)O)c(NS(=O)(=O)c3ccc(Cl)s3)c2c1	9.6%	5.4	9.92µM*	9.3%	7.4%	6.8%
SMILES	GLA spleen mod	GLA inh pH 4.5	GAA glycogen	N370S GC	GAA spleen mod	GAA inhib
Cn1c(-c2ccc3c(c2)OCO3)cnc1NCc1ccc(Cl)cc1	-3.3%	-8.3	?	5.8%	-23.2%	0.8%
Clc1ccc2nc(-c3ccccc3)c(CN3CCOCC3)n2c1	-2.1%	1.3	6.6%	17.8µM*	4.5%	5.3%
COc1ccc(CNc2ccnc(-c3ccccc3OC)n2)c(OC)c1	0.5%	·	·	-11.7%	-0.9%	·
CCOc1ccccc1CNc1ccc(O)cc1	5.5%	-2.3	?	5.62µM*	4.2%	-4.0%
CN1c2ccccc2C(C)(C)C12C=Nc1c(ccc3ccccc13)O2 (stereo not drawn)	13.4%	-8.1	8.5%	2.5%	5.6%	1.2%
Nc1nc(-c2cccs2)c(NC(=O)c2ccccc2)s1	-1.9%	-5.7	20µM*	-14.1%	8.7%	-4.8%
O=C(NNc1ccc(C2CCCCC2)cc1)C(O)(c1ccccc1)c1cccs1 (stereo not drawn)	6.3%	-8.6	20µM*	?	-15.2%	-14.2%
Cc1cc(C)c(S(=O)(=O)Nc2ccc(O)cc2)cc1C	1.8%	-3.7	14.1µM*	6.3%	-0.2%	-1.1%
Cc1[nH]c2ccccc2c1/C=N/NC(=S)NC(C)C	6.1%	-17.5	7.94µM*	?	4.2%	2.4%
Oc1ccccc1/C=N/Nc1cccc2cccnc12	-9.8%	4.9	7.94µM*	-13.0%	-12.5%	-11.2%
CCc1ccc(N2CCN(C(=O)c3ccc4c(c3)OCO4)CC2)cc1	·	·	-1.1%[76.3 µM]	-7.1%	·	·
Cc1c(Nc2c3c(c(C#N)c4nc5ccccc5n24)CCC3)c(=O)n(-c2ccccc2)n1C	20.8%	-4.0	7.03µM*	-8.4%	2.9%	6.3%
Cc1ccccc1N1C(=O)CC(N(O)c2ccccc2)C1=O (stereo not drawn)	-6.6%	4.4	3.95µM*	-12.2%	-2.3%	-0.4%
O=C1Cc2ccccc2C(=O)N1OCc1ccc(Cl)cc1Cl	-7.9%	0.1	25.1µM*	-5.8%	-3.6%	4.2%
C[C@@H]1O[C@@H](Oc2c(-c3cc(O)c(O)c(O)c3)oc3cc(O)cc(O)c3c2=O)[C@H](O)[C@H](O)[C@H]1O	22.2%	-8.8	3.16µM*	-6.3%	-2.1%	-3.0%[15.4 µM]
NCCC[C@@H](CC(=O)N[C@@H]1CCCC[C@H]1C(=O)N[C@H](CC(=O)N[C@@H](CCC(=O)O)CC(=O)O)Cc1c[nH]c2ccccc12)NC(=O)C[C@H](CO)NC(=O)[C@@H]1CNCC[C@H]1N	6.6%	-1.8	·	3.0%	7.0%	·
Cc1ccc(NC(=O)CSc2nnc(C)c(=O)[nH]2)cc1	·	·	-7.4%[76.3 µM]	·	·	·
CC(C)C[C@H](NC(=O)[C@H](CC(C)C)NC(=O)[C@@H](Cc1c[nH]c2ccccc12)NC(=O)[C@H](Cc1ccccc1)NC(=O)[C@@H](Cc1c[nH]c2ccccc12)NC(=O)[C@H](CCC(N)=O)NC(=O)[C@H](CCC(N)=O)NC(=O)[C@@H]1CCCN1C(=O)[C@H](CCCCN)NC(=O)[C@@H]1CCCN1C(=O)[C@H](N)CCCN=C(N)N)C(N)=O	7.0%	·	·	-3.2%	-5.4%	·
CC1N(C)c2cccc3cccc(c23)N1C	9.2%	2.6	12.5µM*	1.0%	4.0%	4.5%
Cc1ccc(CNC(=O)C2CCCN(Cc3nc(-c4cccc(C)c4)oc3C)C2)cc1 (stereo not drawn)	·	·	-11.5%[76.3 µM]	·	·	·
CC(=O)N1CCN(c2ccc(NCc3ccc4c(c3)OCO4)cc2)CC1	-8.5%	5.7	22.2µM*	-22.8%	-7.3%	8.3%
O=C(CC1SC(=O)N(c2ccccc2)C1=O)Nc1cccc2ccccc12 (stereo not drawn)	4.3%	-0.3	?	-7.8%	-1.8%	·
COc1ccc2[nH]cc(CCNc3nc(-c4cccnc4)nc4ccccc34)c2c1	-14.1%	·	·	12.6µM*	-3.7%	·
CCOC(=O)Cc1csc(Nc2c(C)n(C)n(-c3ccccc3)c2=O)n1	1.7%	6.7	10µM*	5.5%	-1.1%	-0.8%
CCCCC#CC1C=CC(OC(C)=O)C(COC(C)=O)O1 (stereo not drawn)	3.0%[17.5 µM]	·	·	4.9%[12.8 µM]	0.7%[17.4 µM]	·

Bioassay records from PubChem.
